From PubChem BioAssay (NCATS) come the findings set out here.

“And” between values parts separate entries of the source, which are not always exact repeats. Equal values may be shown once. Inconclusive results are not listed. Values without a mark were called inactive. Calls come from the whole dose curve; as a rule, active = well fitted curve in the direction sought with a large enough effect; inconclusive = small, poorly fitted or top-dose-only effect, or another doubt; inactive = no such curve, though single readings can be large or run the other way.
% is set by controls: 0 for no effect and ±100 for the full control effect.

A short description of this assay: qHTS Assay for Identifying Gametocytocidal Compounds (AID 743244).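 Note: actives lower the fluorescent signal which means gametocytes are killed.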 The following applies: P. falciparum 3D7 stage III-V gametocytes, alamarBlue, 72 h; max response: active compounds read low. The procedure, abridged: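 Stage III–V gametocytes of P. falciparum 3D7 were seeded at 20,000 cells/well onto pre-dispensed compounds. After 72 h, 37 °C, 5% CO2, alamarBlue was added for another 24 h.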
Regarding `NS(=O)(=O)c1cc2c(cc1Cl)NC(CSCc1ccccc1)=NS2(=O)=O`, the max response was -8.8%.

Consider `CS(=O)(=O)c1ccc([C@@H](O)[C@@H](CF)NC(=O)C(Cl)Cl)cc1`, for which the max response was 23.9%.

Take `OCC(O)CN1CCN(c2ccccc2)CC1` (centres undefined): the max response was -0.192%.

Consider `Cn1cc[nH]c1=S`, for which the max response is -4.61%.

For `Nc1ccc(S(=O)(=O)NC(=O)c2ccccc2)cc1`, the max response is 7.19%.

In the case of `NC(=O)NC(=O)Cc1ccccc1`, the max response was 3.39%.

In the case of `c1ccc(CN(CC2=NCCN2)c2ccccc2)cc1`, the max response is -10.1%.

For the molecule `CCOC(CN1CCN(CC(C)C(=O)c2ccccc2)CC1)c1ccccc1` (centres undefined), the max response was 18.2%.

`O=C(CCCN1CCN(c2ccccn2)CC1)c1ccc(F)cc1`: the max response was 11.2%.

As for `CO/N=C(\C(=O)N[C@@H]1C(=O)N2C(C(=O)O)=C(CSc3nc(=O)c(O)nn3C)CS[C@H]12)c1csc(N)n1`, the max response was -6.47%.

For the molecule `Cc1ncc([N+](=O)[O-])n1CC(O)CCl` (centres undefined), the max response was 22.3%.

For the molecule `O=C(O)c1ccccc1-c1ccc(C(F)(F)F)cc1`, the max response is -6.58%.

In the case of `O=C(O)COc1nn(Cc2ccccc2)c2ccccc12`, the max response was 49.6%.

Regarding `CCC(=O)c1ccc(O)cc1`, the max response is -0.113%.

In the case of `CCN(CC)CCSC(=O)C(c1ccccc1)c1ccccc1`, the max response was -11.9%.

For the molecule `Cc1ncc(COP(=O)(O)O)c(C=O)c1O`, the max response is 5.05%.

`NC1[C@H]2CN(c3nc4c(cc3F)c(=O)c(C(=O)O)cn4-c3ccc(F)cc3F)C[C@@H]12` (some centres undefined): the max response is -0.422%.

Regarding `O=C(O)[C@H](O)c1ccccc1`, the max response was 17.9%.

In the case of `O=c1[nH]cnc2c1ncn2[C@@H]1O[C@H](CO)[C@@H](O)[C@H]1O`, the max response is 5.28%.

Regarding `CCCCOc1cc(C(=O)OCCN(CC)CC)ccc1N`, the max response was 9.75%.

As for `N[C@H](C(=O)O)c1ccc(O)cc1`, the max response is -1.91%.

Regarding `C[C@@H]1CN(c2c(F)c(F)c3c(=O)c(C(=O)O)cn(C4CC4)c3c2F)C[C@H](C)N1`, the max response is 12.6%.

With `O=C(O)CC(O)C(=O)O` (centres undefined), the max response is -0.517%.

For the molecule `CCCCC/C(C=O)=C\c1ccccc1`, the max response is 8.31%.

Consider `CN1CCOC(c2ccccc2)c2ccccc2C1` (centres undefined), for which the max response is -7.73%.

For the molecule `CC(=O)Nc1ccc(/C=N/NC(N)=S)cc1`, the max response was -6.31% and 5.4%.

Consider `O=C(O)CN1C(=O)c2cccc3cccc(c23)C1=O`, for which the max response was 0.25%.

Consider `O=C1Nc2ccc(Cl)cc2[C@@](C#CC2CC2)(C(F)(F)F)O1`, for which the max response is -21.2%.

For `O=c1cc[nH]c(=O)[nH]1`, the max response is 17%.

As to `C[C@@H]1C[C@H]2[C@@H]3C[C@H](F)C4=CC(=O)C=C[C@]4(C)[C@@]3(F)[C@@H](O)C[C@]2(C)[C@@]1(O)C(=O)CO`, the max response is 2.1%.

In the case of `CN1CCC[C@@H]1Cc1c[nH]c2ccc(CCS(=O)(=O)c3ccccc3)cc12`, the max response is -0.49%.

With `CCOc1ccc2ccccc2c1C(=O)N[C@@H]1C(=O)N2[C@@H]1SC(C)(C)[C@@H]2C(=O)O`, the max response is -1.05%.

Take `COc1ccc(S(=O)(=O)Nc2nnc(CC(C)C)s2)cc1`: the max response is 7.52% and 10.3%.

With `Cc1cccc(C)c1NC(=O)CN(CC(=O)O)CC(=O)O`, the max response is -6.34%.
